D1 PAM: human D1 dopamine receptor positive modulation; AID 504651; potentiation, % at 10 µM; actives 0.036% (n = 360,000); HEK293 TREx D1 cells, calcium flux, dopamine EC20 potentiation; P21728; in the data active = potentiation above about 30%
D3 antag: antagonists of human D3 dopamine receptor. P35462. D3R cells, DiscoveRx beta-arrestin luminescence, antagonist mode; hits give low values. max response, negative = inhibition, %. actives 2.5% (n = 360,000); in the data active = max response below about -50%
Target sequence (P35462 whole entry, looked up): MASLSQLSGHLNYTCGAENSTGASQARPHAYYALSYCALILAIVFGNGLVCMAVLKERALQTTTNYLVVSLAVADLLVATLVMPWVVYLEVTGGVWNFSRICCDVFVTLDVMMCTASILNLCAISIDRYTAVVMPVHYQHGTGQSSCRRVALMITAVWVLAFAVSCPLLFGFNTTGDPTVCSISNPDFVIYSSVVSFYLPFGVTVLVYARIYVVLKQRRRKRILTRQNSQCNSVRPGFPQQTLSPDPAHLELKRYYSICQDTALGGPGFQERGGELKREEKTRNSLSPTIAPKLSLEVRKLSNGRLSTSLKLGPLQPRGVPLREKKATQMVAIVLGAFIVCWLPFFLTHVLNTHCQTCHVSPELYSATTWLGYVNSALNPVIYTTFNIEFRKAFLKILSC
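Cells plated overnight at 1500 cells/well, then exposed to library compounds with dopamine controls for 90 minutes at 37 degrees C. DiscoveRx reagent added for 30–60 minutes at room temperature; luminescence read, quantitative HTS format.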
D1 antagonist: antagonists of human D1 dopamine receptor; AID 504652; actives 3.2% (n = 360,000); HEK293 TREx D1 cells, calcium flux, dopamine EC80; hits give low values; activity change, negative = inhibition, % at 10 µM; P21728; in the data active = activity change below about -30%
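Cells carrying a force-coupled, tetracycline-inducible human D1 receptor report calcium flux. Each well gets a 10 s baseline, compound with 180 s monitoring, then an EC80 dopamine stimulus with a second 180 s kinetic read.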
D3 ag: D3 dopamine receptor (human) agonism | AID 652048 | max activation, % | actives 0.58% (n = 410,000) | D3R DiscoveRx beta-arrestin cells, luminescence, 90 min | P35462; in the data active = max activation above about 30%
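Agonist-mode cell screen: cells plated at 1500/well and incubated overnight at 37 °C, then exposed to library compounds for 90 min at 37 °C. Detection reagent was added for 30–60 min at room temperature, and luminescence was read.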
D1 ag: human D1 receptor agonism; HEK293 T-REx D1 cells, calcium flux, agonist mode; activation, % at 2 µM; actives 1% (n = 360,000); AID 504660; in the data active = activation above about 30%
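Agonism was scored from calcium flux recorded over 180 s (1 read/s) after pintool compound addition, following a 10-cycle baseline. Cells were inducible force-coupled HEK293 TREx D1, plated overnight at 30 C and loaded with no-wash calcium dye.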
A number is an active result; – = inactive; ? = inconclusive; · = no result shown; ! = a repeat was not active. Shown are actives, neighbours in structure and some others; about 6% of the full set was active somewhere.

SMILES	D1 PAM	D3 antag	D1 antagonist	D3 ag	D1 ag
O=C(CN1CCN(c2ccccc2)CC1)Nc1ccccc1C(F)(F)F	–	–	–	–	–
O=C(NCCCCNCCCNC(=O)c1ccccc1)c1ccccc1	·	-51	·	–	·
O=C1CCCc2ccccc2N1Cc1ccccc1Cl	–	–	-35	–	–
Cc1ccc(OCc2cc(C(=O)NCC(C)c3ccccc3)no2)cc1C (configuration not stated)	–	?	-31	–	–
COc1ccccc1N1CCN(Cc2ccc(OC)c(OC)c2OC)CC1	–	-51	–	–	–
CCCC(C)C(=O)Nc1ncc(S(=O)(=O)c2ccc([N+](=O)[O-])cc2)s1 (configuration not stated)	–	–	-68.4	–	58.9
Cc1ccc(-n2c(-c3cccc(C)c3)nc3c(cnn3-c3ccccc3)c2=O)cc1	–	·	–	–	–
COc1ccc(-c2csc3ncnc(N4CCN(c5ccccc5O)CC4)c23)cc1	–	–	–	–	44
C/C(N)=C(/C#N)C(=O)CSc1nnc(-c2ccc(OC(F)F)cc2)o1	–	–	-37	–	–
Cc1ccc(NC(=O)CN2CCc3ccccc3C2)cc1S(=O)(=O)N(C)C	–	?	–	–	–
CC(C)CCN(Cc1ccco1)C(=O)c1cc2c(Cl)nc3ccccc3c2s1	–	·	–	–	–
O=C1OC2(CCCCC2)CC2=C1C1O[C@](CCCCN3C(=O)c4ccccc4C3=O)(Cc3ccccc31)O2	–	·	–	·	–
Cc1cc(S(=O)(=O)Nc2cc3c(cc2NCc2ccccc2)n(C)c(=O)n3C)ccc1F	–	·	–	–	–
Cc1cc(C)c(C)c(OCCCCN(C)Cc2ccccc2)c1	–	-71.2	–	–	–
Cn1c(=O)oc2cc(S(=O)(=O)Nc3ccc(O)cc3)ccc21	–	–	-31!	–	–
CC(C)(C)C1CCc2onc(C(=O)Nc3sc4c(c3C#N)CCCC4)c2C1 (configuration not stated)	–	·	–	–	–
O=C(O)CC/C(=C\c1ccc(N2CCOCC2)c([N+](=O)[O-])c1)c1nc2ccccc2s1	–	–	-76.5	–	–
CCOc1ccccc1CN1CCN(Cc2cc(=O)c3ccccc3[nH]2)CC1CCO (configuration not stated)	–	?	-36	–	–
CC1CCN(C(=O)C2CCCN(c3ncnc4c3nc3n4CCCCC3)C2)CC1 (configuration not stated)	–	–	-37.3	–	–
CC(=O)c1sc2c(c1C)c(=O)n(-c1ccc(Cl)cc1)c(=O)n2Cc1ccc(Cl)cc1	–	·	–	–	–
CCN1C(=O)c2ccccc2S(=O)c2ccc(C(=O)N3CCN(c4cc(Cl)ccc4C)CC3)cc21 (configuration not stated)	–	·	–	–	–
O=C(CN1CCCCC1)Nc1nc(-c2ccc(Cl)cc2)cs1	–	–	-53	–	–
CC1(C)CC(=O)C2=C(C1)NC(SCC(=O)Nc1ccccc1)=C(C#N)C2c1ccco1 (configuration not stated)	–	–	–	–	–
C=CC[C@@H](CC(=O)N[C@@H](CO)Cc1ccccc1)C(=O)N[C@H](COC(=O)[C@@H](CC=C)Cc1ccc(F)cc1)C(C)(C)C	·	–	·	–	·
Clc1ccc(SCCOCCN2CCCCC2)cc1	–	-79.8	–	–	–
SMILES	D1 PAM	D3 antag	D1 antagonist	D3 ag	D1 ag
O=C(c1ccc2c(c1)OCO2)C1CCCN(Cc2cn[nH]c2-c2ccccc2)C1 (configuration not stated)	–	–	–	–	–
O=C(CSc1n[nH]c(-c2ccccc2)n1)N1CCN(c2ccccc2F)CC1	–	·	–	–	–
O=C(O)CC1SC(=Nc2ccccc2)N(c2ccccc2)C1=O (configuration not stated)	–	–	-31	–	–
COc1ccc(CN2CCN(c3cc(C)nc4c5c(C)cc(C)nc5nn34)CC2)cc1F	–	–	-38.3	–	–
Cc1c(C(=O)NCCc2ccc(Cl)cc2)sc2nc3n(c(=O)c12)CCCC3	–	·	–	–	99
CC1=C(C(N)=O)C(c2cccc(C)c2)n2nc(-c3cccc(C)c3)nc2N1 (configuration not stated)	–	·	–	–	–
CC(C)(C)C1CCc2nc(NC(=O)c3cccc(Cl)c3)sc2C1 (configuration not stated)	–	·	–	–	–
CC(C)(C)n1nc(C2CC2)cc1NC(=O)Nc1ccc(Cl)cc1	–	–	-41	–	–
Cc1sc(NC(=O)CSc2nnnn2C2CCCCC2)c(C#N)c1C	–	–	-34	–	–
COc1ccc2c(CN3CCN(c4ccccc4OC)CC3)cc(=O)oc2c1	·	?	·	–	·
